The whole screen tested about 300,000 compounds, of which about 3,600 (1.2%) were called active. This excerpt belongs to a sample that is enriched for actives. A number with no mark means an inactive call. Rule as the data show it: active = activation above about 30% (passing the limit was not always enough); inconclusive = no clear call, values can overlap the other calls.

The nature of this experiment: activation of beta-catenin signaling reporter – cell-based, plate reader, single point, primary screen (AID 743398).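 Also: 0% = neutral control wells and 100% = positive control wells.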 The settings on record: Wnt/beta-catenin reporter cell assay, activator, at 9.35 µM, active compounds read high.
Turning to `Cc1cc2cc3n(c2nn1)N=C(Cl)CC3`, the activation is -1.61%.

Turning to `COc1ccc(OCCCn2cccc2/C=C2/C(=N)N3OC(C)=CC3=NC2=O)cc1`, the activation is 21%. The figure for `CC1CCCC(C)N1C(=O)COC(=O)c1ccccc1C(=O)c1ccccc1` (centres undefined) is -3.33%; for `Nc1[nH]c(C(=O)c2ccccc2)c(-c2ccc(Cl)cc2Cl)c1C(=O)c1ccccc1` it is 3.74%. For `Cc1cccc(C(=O)C(O)(c2ccccc2)C2CCCCC2=O)c1` (centres undefined), the activation was -5.91%. The same measure for `Cc1nc2cc(NC(=O)CSc3nc4c(C)cccc4cc3C#N)ccc2s1`: -2.44%; for `O=C(NC(=O)N1CCOCC1)c1ccccc1`: -2.28%. In the case of `CC(C)c1ccc(S(=O)(=O)N2CCN(C(=O)c3ccc(N4CCCC4)c([N+](=O)[O-])c3)CC2)cc1`, the activation is -1.38%. As to `COc1ccc(-c2cc3ncccc3cn2)cc1`, the activation is 50.1% (active). As for `Cc1ccc(C(=O)Nc2nnc(-c3ccncc3)s2)o1`, the activation is 2.92%. The same measure for `COC(=O)[C@]12C[C@H](CC(=O)NCCc3ccccc3OC)C(=O)N(Cc3ccccc3)C1=C[C@H](C(C)C)O[C@@H]2C1CC1`: -2.31%. The figure for `Cn1c(SCc2c(F)cccc2Cl)nnc1-c1cnccn1` is 41.7% (active); for `CCOC(=O)c1sc(NC(=O)COc2ncnc3ccccc23)c(C(=O)OCC)c1C` it is -6.66%; for `COCC1CCCCN1C(=O)c1cc(COc2ccc(C)c(C)c2)on1` (centres undefined) it is 28.7%.

In the case of `CC1(Oc2cccc(F)c2)CCN(Cc2ccccc2OC(F)F)C1` (centres undefined), the activation was 0.111%. The same measure for `CCc1c(-c2ccc(F)cc2)ncn1Cc1cccc(-c2ccccc2)c1`: -4.88%. Take `Cc1ccc(C(=O)NNC(=O)c2ccc3c(c2)OCCO3)cc1`: the activation was 43.9% (active).

On to `O=C(O)Cn1cnc2c(NCc3ccccc3)ncnc21`, for which the activation was -0.517%.

On to `c1cnc(N2CCN(c3ccc4ccccc4n3)CC2)nc1`, for which the activation was 36.8% (active). In the case of `O=C1N/C(=N\N=C\c2ccco2)SC1Cc1ccc(F)cc1` (centres undefined), the activation is 1.16%. As to `O=CNc1cc(-c2ccc(C(=O)N3CCOCC3)cc2)cn2c(-c3ccc(F)cc3)cnc12`, the activation is -3.58%. The same measure for `Nc1nc2c(ncn2[C@@H]2O[C@H](C(=O)N[C@@H](Cc3ccccc3)C(=O)NCc3ccccc3)[C@@H](O)[C@H]2O)c(=O)[nH]1`: 1.27%; for `COC(=O)C1=C(C)N(Cc2cccc(C(F)(F)F)c2)C(=NCc2cccc(C(F)(F)F)c2)NC1c1ccccc1C(F)(F)F` (centres undefined): -4.8%; for `Cn1c(-c2ccc(C(=O)c3ccccc3)s2)nc2ccccc21`: 44.9% (active).

With `CCOC(=O)C1=CC[C@@H](c2ccncc2)N(S(=O)(=O)c2ccc(C)cc2)C1`, the activation was -0.651%. For the compound `C[C@@H]1ON(C)[C@H]2C[C@H]3c4cc(N5CCOCC5)ccc4CCN3C[C@@H]12`, the activation was -0.66%. The figure for `Oc1cccc(/C=N/Nc2ccc(Cl)nn2)c1O` is 125% (active). Consider `N#CCCN(C(=O)Nc1ccc(Cl)c(Cl)c1)C1CCCCC1`, for which the activation was 2.31%. The same measure for `O=C(NNC(=O)C1CCCC1)c1ccc(F)cc1`: -1.64%; for `O=C(NN=Cc1ccco1)C(=O)Nc1ccc(Cl)c([N+](=O)[O-])c1`: -3.58%; for `c1ccc(CNCc2ccc(CNCc3ccccc3)cc2)cc1`: 0.235%. The figure for `O=C(NCCc1c[nH]c2ccccc12)c1cccc(Br)c1` is 0.278%. `O=C(CSc1nc2cccc(F)c2c(=O)n1-c1ccccc1)Nc1ccc2c(c1)CCC2`: the activation was -0.606%. The figure for `COc1cc(/C=N/Nc2nc3ccccc3s2)ccc1O` is 76.9% (active); for `Oc1cccc2cc(-c3ccncc3)cnc12` it is 4.6%. With `COc1cccc(/C=N/Nc2ccc(Cl)nn2)c1`, the activation is 10.5%.

In the case of `O=C(Nc1ccc(NC(=O)c2ccccc2F)cc1)c1ccccc1F`, the activation was -1.97%. For `O=C(CSc1nc2ccccc2o1)N/N=C/c1ccccc1C(=O)O`, the activation is 25.7%.

With `COC(=O)[C@]12C[C@H](CC(=O)NCc3cccc(C(F)(F)F)c3)C(=O)N(Cc3ccc4c(c3)OCO4)C1=C[C@H](COCc1ccccc1)O[C@@H]2C`, the activation was -11.9%.

On to `O=C(NCC(=O)N(CC1CCCO1)C(C(=O)NC1CCCCC1)c1ccccc1)c1ccco1` (centres undefined), for which the activation was -4.62%. Consider `c1ccc2c(c1)nnn2-c1ccncc1`, for which the activation was -1.47%.

Take `Cc1cc(C)c(C#N)c(SCC(=O)Nc2ccccc2)n1`: the activation is 39.1% (active).

With `CCOC(=O)Cn1c2c(n(-c3ccc(F)cc3)c1=O)C=C(c1ccccc1)[C@@H](C)C(C(=O)N(C)C1CCCCC1)=C2`, the activation was -5.16%. The figure for `COC(=O)c1ccc(SCc2ccccc2)nc1` is 51.6% (active); for `CN(C(=O)COC(=O)c1cc(=O)[nH]c2ccccc12)C1CCCCC1` it is 60.6% (active); for `O=C(Nc1ccccc1N1CCOCC1)c1csc2c1CCCC2` it is 3.53%. The figure for `CCc1nc2c(OCc3ccccc3)cccn2c1N(C)C(=O)c1ccco1` is -1.39%; for `CCCn1c(N)c(C(=O)CSc2nnc(Cc3cccs3)n2C2CC2)c(=O)[nH]c1=O` it is 0.611%; for `COc1cccc(-c2cc(CNC(=O)[C@@H](Cc3ccccc3)NC(=O)[C@H]3O[C@@H](n4cnc(C(N)=O)n4)[C@H](O)[C@@H]3O)no2)c1` it is -3.63%.

Regarding `NC(=O)COC(=O)/C=C/c1ccc2ccccc2n1`, the activation was 48.3% (active).

Regarding `Cc1ccc(C(=O)NNC(=O)c2cccs2)cc1`, the activation is 6.9%. The same measure for `COc1ccccc1-c1cc2nc(NCc3cccc(Cl)c3)ccn2n1`: -1.89%. As to `OC(c1ccc(Cl)cc1)c1ncc(-c2ccc(Cl)cc2)[nH]1` (centres undefined), the activation is 0.492%. The figure for `COC(=O)c1c(-c2ccc(OC)cc2)c2c(c3c4cc(OC)ccc4n(S(=O)(=O)c4ccc(F)cc4)c13)C(=O)N(C)C2` is -8.37%; for `CCOC(=O)[C@]12CCCC=C1N(Cc1ccc(Cl)cc1Cl)C(=O)[C@H](CC(=O)N1CCCCC1)C2` it is -0.046%; for `Cc1ccc(NC(=O)CN(C)CC(=O)Nc2cccc(F)c2)cc1[N+](=O)[O-]` it is -4.16%. As to `COc1ccc(C2C(C#N)=C(N)N(c3ncn[nH]3)C3=C2C(=O)CCC3)cc1` (centres undefined), the activation is 43.2% (active). The figure for `CC(C)CCNC(=O)c1[nH]c(C(F)(F)F)nc1-c1ccccc1` is -0.284%; for `COc1ccccc1C1/C(=C(/O)c2ccc(OC(C)C)cc2)C(=O)C(=O)N1c1cc(C)on1` (centres undefined) it is -12%; for `O=C(c1ccc(F)cc1)n1cc(C(=S)N2CCOCC2)c2ccccc21` it is -0.566%. Consider `Clc1cccc2c1C1CC2CCN1Cc1ccccc1` (centres undefined), for which the activation was -2.22%. The figure for `O=C(COc1ccc(Br)cc1F)NCC1(N2CCCCC2)CCCCC1` is -3.51%. The same measure for `Cc1cc(C)c[n+](-c2nc3ccccc3nc2[N-]S(=O)(=O)c2cccs2)c1`: -2.64%; for `CCCCCCNC(=O)O[C@H]1CN(C(=O)OC(C)C)N(C(=O)OC(C)C)[C@@H]2CN(S(=O)(=O)c3ccc(C)cc3)C[C@]12O`: -6.88%; for `O=C(CSC(=S)N1CCCCC1)c1c(F)cccc1F`: 58.4% (active).

Consider `CCOC(=O)c1cccc(NC(=O)c2ccc(F)cc2F)c1`, for which the activation was 46.1% (active). The same measure for `CC(C)Nc1ncnc2c1ncn2[C@H]1CN(Cc2ccncc2)C[C@@H](CO)O1`: -2.99%; for `Cc1cc(C)cc(NC(=O)CSc2ccccc2)c1`: -7.62%. The same measure for `COc1ccc(/C=N/NS(=O)(=O)c2ccc(NC(C)=O)cc2)cc1`: 0.428%; for `CC(C)(C)C(=O)CSc1nc2ccccc2o1`: 52.3% (active). The same measure for `COc1ccc(CCNC(=O)CSc2nc(-c3ccc(OC)c(OC)c3)ccc2C#N)cc1`: -3.46%. With `CCCCCCCCN1C(=O)[C@@H](CC(=O)N2CCN(C(=O)OCC)CC2)C[C@@]2(C(=O)OC)C1=C[C@H](C1CCCC1)O[C@@H]2C`, the activation is -4.17%.

In the case of `O=C(Cc1nc2ccccc2[nH]c1=O)c1ccc(Cl)cc1`, the activation is 52.5% (active). The figure for `O=C(c1ccncc1)N1CCN(c2ccc3ccccc3n2)CC1` is 3.16%; for `Cc1ccc(C(=O)NCC(=O)O)s1` it is 0.419%. The same measure for `CC1CCN(C(=O)COC(=O)c2cc(=O)[nH]c3ccccc23)CC1`: -3.48%. The figure for `COc1ccccc1NC(=O)/C=C/C(=O)O` is 0.198%; for `COc1cc(Cl)ccc1OCc1cc(C(=O)N2CC[C@@H]3CCCC[C@H]3C2)no1` it is 18.3%; for `CN1C/C(=C/c2cccs2)C(=O)/C(=C\c2cccs2)C1` it is 5.88%. For `CCCn1c(N)c(C(=O)CSc2nnc3n2CCCCC3)c(=O)[nH]c1=O`, the activation is 44.1% (active). The figure for `CCn1nc(C(=O)OCC(=O)N2c3ccccc3CC2C)c2ccccc2c1=O` (centres undefined) is -0.818%. `O=C(O)c1ccc2c(c1)C(=O)N(NC(=O)c1ccc(O)cc1)C2=O`: the activation was -0.273%. Turning to `CCOC(=O)N1CCN(C(=O)C[C@@H]2C[C@@]3(C(=O)OC)CC(C)(C)CC=C3N(Cc3ccco3)C2=O)CC1`, the activation is 0.171%. With `CC1(C)CC(=O)C=C(c2ccc(COC(=O)c3cc(F)cc(F)c3)cc2)C1=O`, the activation was 0.449%. Take `O=C(NCCOc1ccccc1)N1[C@H]2CC[C@@H]1C=C(c1ccc(F)cc1OCc1ccccc1)C2`: the activation was -5.01%. The figure for `Oc1ccc(-n2nnnc2SCc2c(F)cccc2Cl)cc1` is -2.71%. The same measure for `CCCCN1Cc2c(nc3cc(-c4ccccc4)[nH]n3c2=O)C1=O`: 0.267%. The same measure for `O=C(COC(=O)c1ccccc1)c1ccc2c(c1)OCCO2`: -3.49%; for `CO/N=C/CC(=O)c1ccc(OC)cc1`: 61.5% (active).
